KB-V1 cytotox: KB-V1 MDR subline cytotoxicity. KB-V1 MDR cells viability, CellTiter-Glo, 72 h. Potency, µM (top dose mostly 46.1 µM), usual class: cytotoxic. hit rate 3.4% among 400,000. AID 1347076; further: nearly all actives have a fitted effect of over 60% in size
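Cells of the MDR subline KB-V1 are plated, dosed with compound at multiple concentrations, and incubated 72 h at 37 degrees C; CellTiter-Glo is then added and luminescence read after 10 min.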
HT1080NT lethal: kills 2HG-producing HT-1080-NT fibrosarcoma cells | HT-1080-NT fibrosarcoma viability, CellTiter-Glo ATP luminescence, 48 h | Potency, µM (highest dose often 46.1 µM), hits mostly cytotoxic | hit rate 1.6% among 360,000;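 further: NT is the 2HG producing partner of a matched IDH1 knockdown line; nearly all actives have a fitted effect of over 55% in size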
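Read-out is CellTiter-Glo luminescence after 10 minutes at room temperature, following 48 hours' compound treatment of HT-1080-NT cells (750 cells/well, RPMI, 5% FBS, 37 degrees C).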
HT1080 IDH1KD tx: HT-1080 IDH1 knockdown cell toxicity (counter line); HT-1080 IDH1 knockdown viability, ATP luminescence, 48 h; Potency, µM (top dose mostly 46.1 µM), hits mostly cytotoxic; hit rate 2% among 360,000
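Knockdown cells (IDH1KD HT-1080) received compounds 2 h after plating at 750 cells/well and were kept 48 h at 37 °C in 5% FBS RPMI. A CellTiter-Glo luminescence read gave % activity for curve fitting.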
ATXN viability: cell viability loss in ATXN counter-screen. S2 cells (HEK-293 line with an ATXN2-luciferase reporter) viability, CellTiter-Fluor protease fluorescence, 24 h. AID 651635. Potency, µM (top dose mostly 56.7 µM), usual class: cytotoxic. hit rate 0.49% among 400,000; further: nearly all actives have a fitted effect of over 40% in size
KB-3-1 cytotox: kills parental KB-3-1 adenocarcinoma cells. KB-3-1 viability, CellTiter-Glo ATP luminescence, 72 h. Potency, µM (top dose mostly 46.1 µM), most hits filed as cytotoxic. hit rate 1.4% among 400,000; further: nearly all actives have a fitted effect of over 60% in size
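Luminescent ATP read-out (CellTiter-Glo) measures survival of drug-naive KB-3-1 cells after 72 h compound exposure at 37 °C. Titration series was screened from lowest to highest concentration, with DMSO vehicle plates as background controls.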
ATXN2 expr inh: inhibitors of ATXN2 expression | HEK-293 ATXN2-luciferase reporter, luminescence, 24 h | AID 1745845 | Potency, µM (top dose mostly 57 µM), usual class: inhibitors | hit rate 0.72% among 360,000; further: nearly all actives have a fitted effect of over 55% in size
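qHTS (up to 57 uM final) was run with 24 h compound exposure of reporter cells at 37 °C. Each well was multiplexed: SteadyGlo luminescence measured ATXN2-luciferase expression after a fluorogenic Gly-Phe-AFC viability readout (25 uM final).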
Numbers stand for hits. The list is not random: actives were taken first. Their share in the collection is about 6.2%. The call rests on the fitted dose curve; in most records, active means well fitted curve in the direction sought with a large enough effect; inconclusive means small, poorly fitted or top-dose-only effect, or another doubt; inactive means no such curve, though single readings can be large; an effect the other way counts as inactive or inconclusive.

Screening Cc1nc(C)n(CC(=O)NCC2Cc3cc(-c4cccc(OC(F)(F)F)c4)ccc3O2)n1 (centres undefined) returned ATXN viability inactive.
For CCc1nnc(NC(=O)CSc2nc(C)c3c(c2C#N)CCCC3)s1 the results were KB-V1 cytotox inconclusive, HT1080NT lethal inconclusive, HT1080 IDH1KD tx inconclusive, KB-3-1 cytotox inconclusive and ATXN2 expr inh inactive.
For COc1ccccc1N1CCN(C(=O)/C=C/c2cccc([N+](=O)[O-])c2)CC1 the results were KB-V1 cytotox inactive, HT1080NT lethal inactive, HT1080 IDH1KD tx inactive, ATXN viability inactive, KB-3-1 cytotox inactive and ATXN2 expr inh inactive.
O=C(NC1CCCC1)C(c1ccco1)N(Cc1ccccc1)C(=O)c1csnn1 (centres undefined) was read as KB-V1 cytotox 13µM, HT1080NT lethal inactive, HT1080 IDH1KD tx inactive, ATXN viability inactive, KB-3-1 cytotox inactive and ATXN2 expr inh inactive.
CCCCN1C(=O)C(CC(=O)NCC2CCCCC2)CC(C(=O)N(C(C)C)C(C)C)=C1C (centres undefined) was read as KB-V1 cytotox inactive, HT1080NT lethal inactive, HT1080 IDH1KD tx inactive, ATXN viability inconclusive, KB-3-1 cytotox inactive and ATXN2 expr inh inactive.
For Cc1cc(C)n(-c2nc(NCCN(C)C)c3c4c(sc3n2)CCCC4)n1 the results were KB-V1 cytotox inconclusive, HT1080NT lethal 21µM, HT1080 IDH1KD tx 21µM, ATXN viability 22µM, KB-3-1 cytotox inactive and ATXN2 expr inh 14µM.
`CCSC(=O)N1c2ccc(OC)cc2C=CC1C#N` (centres undefined) gave KB-V1 cytotox 0.73µM, HT1080NT lethal 0.46µM, HT1080 IDH1KD tx inconclusive, ATXN viability inconclusive, KB-3-1 cytotox 0.65µM and ATXN2 expr inh inactive.
For COc1ccc(OCC(=O)OCc2cc(=O)n3cc(C)sc3n2)cc1 the results were KB-V1 cytotox inactive, ATXN viability inactive, KB-3-1 cytotox inactive and ATXN2 expr inh inactive.
Screening CC(C)Sc1nc(-c2cccs2)nc2cc(Cl)ccc12 returned KB-V1 cytotox inactive, HT1080NT lethal inactive, HT1080 IDH1KD tx inactive, ATXN viability inactive, KB-3-1 cytotox inactive and ATXN2 expr inh inactive.
`O=C(c1cncc(Br)c1)N1CCC(N2CCCC2)CC1` gave ATXN2 expr inh inactive.
Screening N#CC1=C(N)Oc2cc(N)ccc2C1C1CCCCC1 (centres undefined) returned KB-V1 cytotox inconclusive, HT1080NT lethal 21µM, HT1080 IDH1KD tx 8.2µM, ATXN viability inactive, KB-3-1 cytotox 5.8µM and ATXN2 expr inh inactive.
Screening CCCCN(C)CCNC(=S)Nc1ccc2nc(N3CCN(CC)CC3)cc(C)c2c1 returned KB-V1 cytotox inactive, HT1080NT lethal 18.4µM, HT1080 IDH1KD tx 29.1µM, ATXN viability inconclusive, KB-3-1 cytotox inactive and ATXN2 expr inh inconclusive.
For CC(=O)O[C@@H]1[C@@H](O)[C@@H](O)[C@H](Oc2c(-c3ccc(O)cc3)oc3c(CC=C(C)C)c(O)cc(O)c3c2=O)O[C@H]1C the results were KB-V1 cytotox inactive, HT1080NT lethal inconclusive, HT1080 IDH1KD tx inconclusive, ATXN viability inconclusive, KB-3-1 cytotox inactive and ATXN2 expr inh inconclusive.
COc1ccc(N2C(=O)CC(Sc3ncn[nH]3)C2=O)c(OC)c1 (centres undefined) was read as KB-V1 cytotox inactive, HT1080NT lethal inconclusive, HT1080 IDH1KD tx 10µM, KB-3-1 cytotox inactive and ATXN2 expr inh 22µM.
Cc1cc(NS(=O)(=O)c2ccc(NC(=O)COc3ccc(Cl)cc3)cc2)nc(C)n1 was read as KB-V1 cytotox inactive, ATXN viability inactive, KB-3-1 cytotox inactive and ATXN2 expr inh inactive.
Cc1cc(C)c2nc(N3CCCC(C(=O)N4CCN(c5ncccn5)CC4)C3)sc2c1 (centres undefined) was read as KB-V1 cytotox 10.3µM, HT1080NT lethal inactive, HT1080 IDH1KD tx inactive, ATXN viability inactive, KB-3-1 cytotox inconclusive and ATXN2 expr inh inconclusive.
Screening O=C(Nc1cccc(-c2nc3ccccc3o2)c1)c1cccc2c(Cl)cccc12 returned KB-V1 cytotox inactive, ATXN viability inactive, KB-3-1 cytotox inactive and ATXN2 expr inh inactive.
CC(Nc1nc(-c2ccncc2)nc2ccccc12)c1ccccc1 (centres undefined) was read as KB-V1 cytotox inactive, HT1080NT lethal inactive, HT1080 IDH1KD tx inactive, ATXN viability inactive, KB-3-1 cytotox inactive and ATXN2 expr inh inactive.
Screening Cn1cccc1/C=C1\SC(=Nc2ccccc2)NC1=O returned KB-V1 cytotox 2.6µM, HT1080NT lethal inconclusive, HT1080 IDH1KD tx 5.2µM, ATXN viability inconclusive and KB-3-1 cytotox 2.3µM.
`CS(=O)(=O)c1cc([N+](=O)[O-])c(Sc2nc3ccccc3[nH]2)c([N+](=O)[O-])c1` gave KB-V1 cytotox inactive, HT1080NT lethal 11µM, HT1080 IDH1KD tx 10µM, ATXN viability inconclusive, KB-3-1 cytotox inactive and ATXN2 expr inh inconclusive.
Screening Cc1ccc(CNC(=O)C2CCCN(S(=O)(=O)c3cccc4nsnc34)C2)cc1 (centres undefined) returned KB-V1 cytotox inactive, ATXN viability inactive, KB-3-1 cytotox inactive and ATXN2 expr inh inactive.

Screens deposited in PubChem by National Center for Advancing Translational Sciences (NCATS).
